# hNpr1 antagonist: blocks ANP-stimulated signaling of human Npr1 receptor. P16066. HEK293 hNpr1 GloSensor cGMP, ANP-stimulated luminescence. Potency, µM (highest dose often 46.3 µM), hits mostly inhibitors. hit rate 1.6% among 76,000. AID 1347048; calls by dose curve; note: nearly all actives have a fitted effect of over 60% in size
#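 HEK293 cells stably expressing human Npr1 and cGMP GloSensor pGS-40F, loaded 2 h with 2% GloSensor reagent, given compound 30 min at room temperature. Luminescence read before and 20 min after 0.1 nM hNppA.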
# HEK293 tox: kills HEK 293 cells. HEK 293 viability, ATP luminescence (CellTiter-Glo), 48-72 h. Potency, µM (top dose mostly 115 µM), most hits filed as inhibitors. hit rate 6.6% among 94,000. AID 1345083; note: nearly all actives have a fitted effect of over 60% in size
#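 CellTiter-Glo luminescence (cellular ATP) was read after 48 or 72 hr of compound exposure at 37 degree Celsius. Cells were HEK 293 plated at 250 cells/well.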
# FLuc inh: inhibitors of firefly (Photinus pyralis) luciferase; P08659; purified P. pyralis luciferase, luminescence, biochemical; Potency, µM (doses to about 115 µM), hits mostly inhibitors; hit rate 2.5% among 76,000; AID 1347043; note: nearly all actives have a fitted effect of over 65% in size
#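 Luminescence read by CCD imager after adding enzyme (10nM final) to wells holding compound, titrated in qHTS. Substrates 10uM each D-luciferin and ATP; buffer 50mM Tris acetate pH 7.5, 10mM Mg acetate, Tween-20, BSA.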
# GPT2 inh: inhibitors of human GPT2 alanine aminotransferase; Recombinant GPT2, coupled pyruvate oxidase/HRP Amplex Red fluorescence; Potency, µM (highest dose often 57.7 µM), usual class: inhibitors; hit rate 0.25% among 100,000; Q8TD30; AID 1671188; note: nearly all actives have a fitted effect of over 60% in size
# Target sequence (Q8TD30 whole entry, looked up): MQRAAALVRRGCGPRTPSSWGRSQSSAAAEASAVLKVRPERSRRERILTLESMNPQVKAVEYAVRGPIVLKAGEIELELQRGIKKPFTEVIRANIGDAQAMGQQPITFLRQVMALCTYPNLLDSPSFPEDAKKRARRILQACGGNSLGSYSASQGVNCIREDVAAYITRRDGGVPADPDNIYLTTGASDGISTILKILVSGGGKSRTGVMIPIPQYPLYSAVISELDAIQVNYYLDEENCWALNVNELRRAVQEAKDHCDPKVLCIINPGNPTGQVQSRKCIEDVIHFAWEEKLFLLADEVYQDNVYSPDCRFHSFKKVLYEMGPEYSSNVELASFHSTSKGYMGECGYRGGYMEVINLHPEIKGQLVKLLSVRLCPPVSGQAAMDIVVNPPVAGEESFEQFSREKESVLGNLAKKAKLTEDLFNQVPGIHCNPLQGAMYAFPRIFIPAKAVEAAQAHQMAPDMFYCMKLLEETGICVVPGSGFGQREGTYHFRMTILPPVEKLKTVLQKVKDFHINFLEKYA
#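 Fluorescence of coupled pyruvate oxidase/HRP/Amplex Red system (50uM Amplex, 30 min, dark) reports pyruvate formed by GPT2. Enzyme reaction: 10ng/uL GPT2, 2mM L-alanine, 250uM a-KG, 30 min room temperature, pH 7.5; 50uM AOA control.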
# 3T3 cytotox: NIH 3T3 cell cytotoxicity; Potency, µM (highest dose often 96.7 µM), usual class: inhibitors; NIH 3T3 viability, CellTiter-Glo ATP luminescence, 48-72 h; hit rate 4.3% among 94,000; note: nearly all actives have a fitted effect of over 55% in size
#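 Cytotoxicity is measured as loss of cellular ATP: NIH 3T3 cells (400/well) are exposed to compound for 48 or 72 hr at 37 °C, then CellTiter-Glo luminescence is imaged after 10 min at room temperature.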
# A number is an active result; - = inactive; ? = inconclusive; . = not tested or not shown; ! = not active in a repeat; [ ] = another dose, or the depositor's remark. A selection: hits, their analogues and other compounds. The true share with any hit is near 10%. Unless noted, calls come from the whole dose curve; as a rule, active = well fitted curve in the direction sought with a large enough effect; inconclusive = small, poorly fitted or top-dose-only effect, or another doubt; inactive = no such curve, though single readings can be large; an effect the other way counts as inactive or inconclusive.
SMILES,hNpr1 antagonist,HEK293 tox,FLuc inh,GPT2 inh,3T3 cytotox
CCn1cc(-c2ccc(OC)cc2)cc1C(=O)N1CCCCCC1,-,?,-,-,-
CN(C)c1cccc(C(=O)NCC2CCN(c3cc(-c4ccc(F)cc4)[nH]n3)CC2)c1,-,?,?,?,?
Cc1noc([C@H]2CCN(S(=O)(=O)Cc3ccccc3)C[C@H]2NC(=O)C2CC2)n1,.,-,.,-,-
CCC1(O)CC2c3cc(OC)c(OC)cc3CCN2CC1CC(C)C (centres undefined),.,.,.,-,.
COc1ccc(CN2CC3(CCN(S(=O)(=O)c4ccc(F)cc4)CC3)C2=O)cc1,-,89µM,-,-,-
COc1ccc(C(=O)NC2CCN(Cc3cccc(-c4ccccc4OC)c3)CC2)cc1,.,22µM,.,.,?
C[C@H](O)C(=O)N1CCc2ccc(S(=O)(=O)NCCOc3ccccc3)cc2C1,-,?,-,-[11.5 µM],-
COCCCNC(=O)c1cn2cc(-c3cccc(OC)c3)sc2n1,.,79µM,.,-,?
Cc1cccc(CNC(=O)CCC2CCN(S(=O)(=O)c3ccccc3)CC2)c1,-,?,-,-,-
Cc1ccc(C(=O)NCc2ccnc3[nH]ccc23)cc1,-,-,?,-,-
COc1cccc(N2C(=O)NC(=NC3CCCCC3)C23CCN(Cc2cccn2C)C3)c1 (centres undefined),.,-,.,-,-
CCN1c2cc(C(=O)Nc3ccc(OC)c(Cl)c3)ccc2C(=O)N2CCCCC21 (centres undefined),-,35.5µM,-,-,22.4µM
O=C(NC1CCCCC1)N1c2ccccc2CC1c1noc(C2CCOCC2)n1 (centres undefined),-,-,-,-,-
CN(Cc1ccccc1)C(=O)c1ccc2c(c1)NC(C)(CNCc1ccccc1)CO2 (centres undefined),-,?,-,-,89µM
Cc1ccc2c(n1)N(C)[C@H](CO)CCN(Cc1ccc(C(F)(F)F)cc1)C2,-,35.5µM,-,-,63.1µM
c1cncc(-c2nc(-c3ccc(OC4CNC4)cc3)no2)c1,-,?,-,-,?
CCc1noc(-c2nc(-c3cccc(F)c3)no2)n1,-,-,25.1µM,-,-
Cc1ccsc1C(=O)N1C[C@@H](Oc2cccnc2)C[C@@H]1C(=O)N1CCOCC1,-,?,-,-,-
COc1ccc(CN2C[C@@H]3C[C@@H](C(N)=O)N(C(=O)C(C)C)c4cccc(c43)C2=O)cc1,.,-,.,-,?
c1ccc(CCCc2noc(-c3ccc(N4CCOCC4)nc3)n2)cc1,-,?,-,-,-
COC(=O)[C@@H]1Cc2c([nH]c3ccccc23)[C@H]2C[C@H](NCCNC(C)=O)C[C@@H](c3ccc(C(F)(F)F)cc3)N21,-,20µM,-,-,28µM
COc1ccccc1-c1ccc(CN2CCCCC2C(=O)NC2CCCCC2)cc1 (centres undefined),.,22µM!,.,.,45µM!
CC(C)c1ccc(CN2CC(CN[S+](=O)([O-])c3ccccc3)C3(C2)CN(c2ccccc2)C3)cc1 (centres undefined),-,?,-,-,40µM
O=C1CCC2(C(=O)NCc3ccc4c(c3)OCO4)CCC=C2N1C1CCCC1 (centres undefined),.,?,.,-,-
COc1ccccc1C(=O)NC1CCN(c2ccc3nnc(C)n3n2)CC1,.,-,.,.,-
SMILES,hNpr1 antagonist,HEK293 tox,FLuc inh,GPT2 inh,3T3 cytotox
COc1ccc(NC(=O)c2ccc3c(c2)C2(CCCN(C)C2)CN3Cc2cccnc2)cc1 (centres undefined),-,-,-,-,32µM
O=C(NCCCc1ccccc1)C1CCN(c2ccnc3ccnn23)CC1,.,39.8µM,.,-,?
O=C(NC1CCCc2c1[nH]c1ccc(F)cc21)c1n[nH]c2c1CCC2 (centres undefined),-,35.5µM,-,-,35.5µM
COc1cccc(OCc2nc3c(n2Cc2ccccc2)C(=O)N(Cc2cccc(Cl)c2)CCN3)c1,-,25µM,-,-,?
Cn1c(CO[C@H]2CN(Cc3ccc4c(c3)OCCO4)C[C@H]2F)nc2ccccc21,-,?,-,-,89µM
Cc1nnc(-c2cc(-c3cccc(O)c3)ccn2)n1CCc1ccccc1,-,?,-,?,100µM

# Source: PubChem BioAssay
